Sfp PPTase inh = qHTS Assay for Inhibitors of Bacillus subtilis Sfp phosphopantetheinyl transferase (PPTase); AID 1490, 2009; Potency, µM, for the others: largest response in the series, negative = inhibition, usual class: inhibitors; actives 3.5% (n = 310,000); Biochemical Sfp PPTase activity, qHTS;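 also: the enzyme is Sfp with the accession as filed and its product quenches rhodamine fluorescence; 0% = enzyme reaction without inhibitor and -100% = no enzyme wells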
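Compounds were incubated with enzyme (final 15 nM) for 15 min at room temperature before substrate addition started the reaction. Fluorescence at 525 nm excitation, 598 nm emission was recorded immediately and after 30 minutes.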
HP1b chromo inh = HTS for Inhibitors of HP1-beta Chromodomain Interactions with Methylated Histone Tails; actives 0.56% (n = 390,000); Chromobox protein homolog 1 (Homo sapiens), P83916; AID 540317, 2011; Potency, µM (top dose mostly 114 µM), inactives show at the top dose activity change, negative = inhibition, hits mostly inhibitors; AlphaScreen HP1-beta / biotin-H3K9me3 peptide binding; also: nearly all actives have a fitted effect of over 70% in size
Target sequence (P83916 whole entry, looked up): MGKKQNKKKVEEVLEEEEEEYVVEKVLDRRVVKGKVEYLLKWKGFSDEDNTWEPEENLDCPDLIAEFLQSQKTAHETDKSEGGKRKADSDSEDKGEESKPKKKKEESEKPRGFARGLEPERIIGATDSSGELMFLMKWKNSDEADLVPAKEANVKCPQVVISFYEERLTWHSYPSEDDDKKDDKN
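Compound inhibition of the preformed complex between 50 nM HP1-beta and 50 nM biotinylated H3K9me3 peptide was read by AlphaScreen. Buffer was PBS pH 7.4 with 0.01% Tween-20. Incubations ran 30 min at room temperature, with 10 ug/mL donor/acceptor beads.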
G9a inh = qHTS Assay for Inhibitors of Histone Lysine Methyltransferase G9a; G9a H3K9 monomethylation, AlphaScreen, 2 h; Potency, µM (top dose mostly 102 µM), for the others: at the highest dose activity, negative = inhibition, most hits filed as inhibitors; Histone-lysine N-methyltransferase EHMT2 (Homo sapiens), Q96KQ7; actives 8.8% (n = 350,000); also: % is scaled to controls: 0 for no effect and ±100 for the full control effect; nearly all actives have a fitted effect of over 75% in size
Target sequence (Q96KQ7 913-1193 limits assumed): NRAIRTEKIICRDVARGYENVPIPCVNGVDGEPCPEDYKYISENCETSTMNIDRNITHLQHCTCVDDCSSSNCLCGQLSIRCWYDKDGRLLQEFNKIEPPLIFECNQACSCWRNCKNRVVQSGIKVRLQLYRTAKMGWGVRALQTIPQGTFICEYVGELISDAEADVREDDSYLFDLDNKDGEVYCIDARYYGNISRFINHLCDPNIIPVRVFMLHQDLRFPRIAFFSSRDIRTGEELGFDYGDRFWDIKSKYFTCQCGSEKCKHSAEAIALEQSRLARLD
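Signal arises when biotinylated H3K9 peptide, once monomethylated, bridges streptavidin donor and antibody-captured acceptor beads. Enzyme at 20 nM was preincubated 15 min with test compounds; peptide 500 nM and SAM 20 uM then reacted for 2 h.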
BAZ2B block = qHTS Assay for Inhibitors of BAZ2B; AlphaScreen BAZ2B-H3K14Ac peptide displacement; Potency, µM (doses to about 114 µM), for the others: at the highest dose activity change, negative = inhibition, hits mostly inhibitors; actives 4.4% (n = 360,000); AID 504333, 2011; also: % is scaled to controls: 0 for no effect and ±100 for the full control effect; nearly all actives have a fitted effect of over 60% in size
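AlphaScreen luminescence quantifies BAZ2B engagement of H3K14Ac peptide; the protein and biotinylated peptide are both at 50 nM final, buffer PBS pH 7.4 with 0.01% Tween-20, all steps at room temperature.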
JMJD2A Tudor = qHTS Assay for Inhibitors of JMJD2A-Tudor Domain; Lysine-specific demethylase 4A (Homo sapiens), O75164; AlphaScreen JMJD2A-Tudor / H3K4me3 peptide binding; Potency, µM (highest dose often 114 µM), for inactives: at the highest dose activity change, negative = inhibition, usual class: inhibitors; actives 4.4% (n = 390,000); also: % is scaled to controls: 0 for no effect and ±100 for the full control effect; nearly all actives have a fitted effect of over 50% in size
Starred values were filed as active, the others as inactive; u = inconclusive; x = no result given; [ ] = remark or other dose. Shown are actives, neighbours in structure and some others; about 12% of the full set was active somewhere. Calls follow the shape of the dose curve; as a rule, active = well fitted curve in the direction sought with a large enough effect; inconclusive = small, poorly fitted or top-dose-only effect, or another doubt; inactive = no such curve, though single readings can be large; an effect the other way counts as inactive or inconclusive. Potency is read from the fitted curve at half-maximal effect.

SMILES	Sfp PPTase inh	HP1b chromo inh	G9a inh	BAZ2B block	JMJD2A Tudor
CCN(CC)CCCCn1c(-c2ccccc2)nc2c(NCc3ccccc3)nc(C)nc21	15%	x	x	x	x
COc1ccc(-c2cn3c(C)c(C(=O)Nc4cccc(C)n4)sc3n2)cc1	40µM*	4%	10µM*	-9%	-21%
CCNc1nnc(SCC(=O)c2cc(C)n(C3CC3)c2C)s1	x	7%	50µM*	-10%	-33%
O=S(=O)(c1ccccc1)N1CCN(C(=S)Nc2ccc(Br)cc2)CC1	-2%	46%	x	-15%	-18%
Nc1ccc(OCCCc2c(N)nc(N)nc2N)cc1	9%	1%	u	-35%	56µM*
CN1CCN(C(=S)c2ccc(-c3cc(Cl)ccc3Cl)o2)CC1	u	u	32µM*	28µM*	35µM*
COc1ccc(NC(=O)CCCN2C(=O)CCn3nc(-c4cn(C)c5ccccc45)cc32)cc1	x	10%[57 µM]	-8%[59 µM]	-14%	-22%
CCN(CC)S(=O)(=O)c1ccc(N2CCOCC2)c(NS(=O)(=O)c2cc(C(C)(C)C)ccc2C)c1	0%	u	10µM*	1%	u
COc1ccc(N2CCN(c3nc4c(c(=O)[nH]c(=O)n4C)n3Cc3cccc(C)c3)CC2)cc1	-8%	u	10µM*	-34%	u
Cc1cc(C)cc(N2C(=O)C=CC2=O)c1	x	13µM*	x	x	20µM*
Cc1cccc(-c2c3c(=O)n(C)c(=O)n(C)c3cn2CC2CCCO2)c1 (stereo unspecified)	-7%	34%	40µM*	-13%	-10%
O=S(=O)(Nc1ccc(F)cc1F)c1ccc(Br)s1	x	20%	-31%[59 µM]	0%	-15%
Cc1ccccc1Nc1nc(-c2sc(NC(=O)c3ccccc3)nc2C)cs1	25µM*	x	35µM*	u	x
Cc1cc(C)n(Cc2ccc(C(=O)Nc3ccc(Br)cc3C)o2)n1	5%	18%	3%[59 µM]	-21%	-13%
CN(CCNC(=O)c1cccc(N2CCCC2=O)c1)Cc1ccccc1	1%	64%	-15%	12%	-14%
COc1ccc(C2=NN3C(C2)c2ccccc2OC32C(=O)N(C)c3ccccc32)cc1 (stereo unspecified)	u	16%	25µM*	-7%	-24%
COc1ccc(C(=O)Nc2cccc(-c3nc4cccnc4s3)c2C)c(OC)c1	x	0%	11µM*	-25%	u
COc1cc(NC(=S)NC2CC(C)(C)NC(C)(C)C2)c(OC)cc1Cl	8%	38%	50µM*	-30%	-18%
COc1ccc(C(=O)c2cn(Cc3ccccc3)c3ccccc3c2=O)cc1OC	x	10%	0%[59 µM]	-22%	-1%
CCOC(=O)NC(=O)/C(C#N)=N\Nc1ccc(Cl)cc1	-7%	-9%	-25%	-37%	-23%
Cc1nc(C)c(-c2csc(Nc3ccccn3)n2)s1	-22%	9%	u	u	-33%
O=C(CN1C(=O)S/C(=C\c2ccc(Cl)cc2)C1=O)NC1C=CS(=O)(=O)C1 (stereo unspecified)	-4%	0%	10%	-13%[57.1 µM]	20µM*
CCOc1cc(/C=C2\C(=N)N3N=C(C)SC3=NC2=O)ccc1OCCOc1cccc(OC)c1	-2%	40%	11%	-27%	3%
O=C(Cn1cncn1)c1ccc(Cl)cc1	17%	62%	-19%	-10%	-10%
COc1ccccc1NC(=O)C1=C(C)NC(=O)NC1c1ccccc1[N+](=O)[O-] (stereo unspecified)	3.5µM*	-10%	13µM*	x	-27%
SMILES	Sfp PPTase inh	HP1b chromo inh	G9a inh	BAZ2B block	JMJD2A Tudor
CCc1nnc(NS(=O)(=O)c2ccc(N/C=C/C(=O)c3ccc(C)cc3)cc2)s1	7%	34%	40µM*	50µM*	u
Cc1ccc(-c2cc(C(=O)N3CCOCC3)c3ccccc3n2)o1	x	-16%	x	x	-29%
C/C(=N\Nc1ccc2nncn2n1)c1ccco1	-4%	11%	x	2%	-7%
Cc1csc2nc(CCNS(=O)(=O)c3ccc(F)cc3)cn12	x	26%[57 µM]	0%[59 µM]	3%	-5%
CCNC(=S)N(Cc1ccco1)Cc1cc2cc3c(cc2[nH]c1=O)OCCO3	-6%	27%	18%[59 µM]	7%	10%
COc1cc(/C=C2\C(=N)N3N=C(S(C)(=O)=O)SC3=NC2=O)ccc1OS(=O)(=O)c1ccc(C)cc1	-24%	-5%	10%[59 µM]	50µM*	56µM*
O=C(CSc1ncc2c(n1)-c1ccccc1N(Cc1ccc(F)cc1)S2(=O)=O)NCCc1ccccc1	x	24%	9%[59 µM]	0%	0%
COc1ccc(/C=C/c2nc(C#N)c(N3CCN(c4ccccc4)CC3)o2)cc1OC	x	15%	0%[59 µM]	-15%	-14%
Cc1ccccc1NC(=O)c1cc(N)ccc1N1CCCCC1	-16%	-5%	32µM*	u	u
Cc1cccc(C)c1NC(=O)c1sccc1SCc1cccc(C(F)(F)F)c1	12%	75%	u	10%	1%
COc1ccc(NC(=O)O/N=C/c2ccccc2)cc1	0%	-7%	0%	-13%	-23%
O=C(CSc1nnc(Cc2cccs2)n1Cc1ccco1)Nc1ccc(Cl)cc1Cl	28µM*	14%	u	u	-18%
COc1cccc(C2N(Cc3ccccc3)C(=O)C2(F)F)c1OC (stereo unspecified)	10%	7%	16%	27%	8%
COc1cc([N+](=O)[O-])cc(/C=C2/SC(=S)N(Cc3ccccc3)C2=O)c1O	40µM*	u	10µM*	14µM*	18µM*
CCCNC(=O)COC(=O)/C=C/c1cccc(F)c1	24%	18%	11%	-11%	-2%

From PubChem BioAssay
